Tests used:
Test in all cases: log2 ratio of Biotin-Ahx-Ub-VS probe labelling (fragment/DMSO); higher = less target engagement (more negative = stronger competition), active = hit call of the paper (q ≤ 0.05, log2 ratio ≤ -1)
Conditions in all cases: compound concentration: 200 uM; treatment time: 3 h
USP42 = biological target: T1, USP42 (UniProt Q9H9J4)
T1 sequence (whole entry): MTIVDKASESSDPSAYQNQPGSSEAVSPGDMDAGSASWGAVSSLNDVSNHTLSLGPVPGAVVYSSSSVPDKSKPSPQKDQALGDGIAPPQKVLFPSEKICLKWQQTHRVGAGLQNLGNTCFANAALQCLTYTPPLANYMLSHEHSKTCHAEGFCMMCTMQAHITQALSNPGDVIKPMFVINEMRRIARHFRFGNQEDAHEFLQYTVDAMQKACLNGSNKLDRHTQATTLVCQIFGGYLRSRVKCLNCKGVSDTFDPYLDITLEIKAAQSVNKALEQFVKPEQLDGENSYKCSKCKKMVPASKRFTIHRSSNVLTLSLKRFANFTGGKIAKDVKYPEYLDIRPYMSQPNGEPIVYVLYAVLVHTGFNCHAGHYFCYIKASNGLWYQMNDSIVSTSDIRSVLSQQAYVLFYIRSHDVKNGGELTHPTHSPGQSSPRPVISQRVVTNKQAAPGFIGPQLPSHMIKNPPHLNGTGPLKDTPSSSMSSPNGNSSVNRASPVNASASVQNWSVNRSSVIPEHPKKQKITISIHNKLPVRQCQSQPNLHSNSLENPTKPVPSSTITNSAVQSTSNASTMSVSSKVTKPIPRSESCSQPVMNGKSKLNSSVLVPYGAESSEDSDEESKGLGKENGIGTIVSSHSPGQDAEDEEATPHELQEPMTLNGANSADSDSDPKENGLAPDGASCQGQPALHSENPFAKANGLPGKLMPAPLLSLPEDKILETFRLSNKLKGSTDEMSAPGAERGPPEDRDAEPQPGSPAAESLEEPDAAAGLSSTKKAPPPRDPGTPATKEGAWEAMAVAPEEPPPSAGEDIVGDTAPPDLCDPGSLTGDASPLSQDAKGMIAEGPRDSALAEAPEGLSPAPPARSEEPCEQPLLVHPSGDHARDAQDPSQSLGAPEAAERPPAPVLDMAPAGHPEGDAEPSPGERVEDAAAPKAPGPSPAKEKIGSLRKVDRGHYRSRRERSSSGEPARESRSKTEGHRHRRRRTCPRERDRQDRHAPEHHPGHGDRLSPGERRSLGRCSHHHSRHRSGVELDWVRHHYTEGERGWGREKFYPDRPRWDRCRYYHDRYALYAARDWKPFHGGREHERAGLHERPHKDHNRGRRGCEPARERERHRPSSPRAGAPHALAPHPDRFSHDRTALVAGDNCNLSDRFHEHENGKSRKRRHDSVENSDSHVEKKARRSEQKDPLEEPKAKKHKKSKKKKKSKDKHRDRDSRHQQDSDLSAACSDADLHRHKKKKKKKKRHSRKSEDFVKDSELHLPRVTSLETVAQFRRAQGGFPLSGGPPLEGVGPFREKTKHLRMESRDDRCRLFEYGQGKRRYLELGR
Summary of the method: (§1)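 Fragment (200 µM) or vehicle was incubated for 3 h with triplicate HEK293T lysate samples of 495 µg, which were then treated with Biotin-Ahx-Ub-VS at 0.5 µM final for 1 h. Labelled DUBs were enriched on NeutrAvidin, digested with LysC and trypsin, and analysed by diaPASEF LC-MS/MS. Values are average log2 fragment/vehicle ratios from an unpaired t-test on global-median-normalised Spectronaut label-free quantities, using proteins with ≥2 unique peptides.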

USP46 = USP46 (UniProt P62068)
Summary of the method: as §1

USP47 = biological target: T2, USP47 (UniProt Q96K76)
T2 sequence (whole entry): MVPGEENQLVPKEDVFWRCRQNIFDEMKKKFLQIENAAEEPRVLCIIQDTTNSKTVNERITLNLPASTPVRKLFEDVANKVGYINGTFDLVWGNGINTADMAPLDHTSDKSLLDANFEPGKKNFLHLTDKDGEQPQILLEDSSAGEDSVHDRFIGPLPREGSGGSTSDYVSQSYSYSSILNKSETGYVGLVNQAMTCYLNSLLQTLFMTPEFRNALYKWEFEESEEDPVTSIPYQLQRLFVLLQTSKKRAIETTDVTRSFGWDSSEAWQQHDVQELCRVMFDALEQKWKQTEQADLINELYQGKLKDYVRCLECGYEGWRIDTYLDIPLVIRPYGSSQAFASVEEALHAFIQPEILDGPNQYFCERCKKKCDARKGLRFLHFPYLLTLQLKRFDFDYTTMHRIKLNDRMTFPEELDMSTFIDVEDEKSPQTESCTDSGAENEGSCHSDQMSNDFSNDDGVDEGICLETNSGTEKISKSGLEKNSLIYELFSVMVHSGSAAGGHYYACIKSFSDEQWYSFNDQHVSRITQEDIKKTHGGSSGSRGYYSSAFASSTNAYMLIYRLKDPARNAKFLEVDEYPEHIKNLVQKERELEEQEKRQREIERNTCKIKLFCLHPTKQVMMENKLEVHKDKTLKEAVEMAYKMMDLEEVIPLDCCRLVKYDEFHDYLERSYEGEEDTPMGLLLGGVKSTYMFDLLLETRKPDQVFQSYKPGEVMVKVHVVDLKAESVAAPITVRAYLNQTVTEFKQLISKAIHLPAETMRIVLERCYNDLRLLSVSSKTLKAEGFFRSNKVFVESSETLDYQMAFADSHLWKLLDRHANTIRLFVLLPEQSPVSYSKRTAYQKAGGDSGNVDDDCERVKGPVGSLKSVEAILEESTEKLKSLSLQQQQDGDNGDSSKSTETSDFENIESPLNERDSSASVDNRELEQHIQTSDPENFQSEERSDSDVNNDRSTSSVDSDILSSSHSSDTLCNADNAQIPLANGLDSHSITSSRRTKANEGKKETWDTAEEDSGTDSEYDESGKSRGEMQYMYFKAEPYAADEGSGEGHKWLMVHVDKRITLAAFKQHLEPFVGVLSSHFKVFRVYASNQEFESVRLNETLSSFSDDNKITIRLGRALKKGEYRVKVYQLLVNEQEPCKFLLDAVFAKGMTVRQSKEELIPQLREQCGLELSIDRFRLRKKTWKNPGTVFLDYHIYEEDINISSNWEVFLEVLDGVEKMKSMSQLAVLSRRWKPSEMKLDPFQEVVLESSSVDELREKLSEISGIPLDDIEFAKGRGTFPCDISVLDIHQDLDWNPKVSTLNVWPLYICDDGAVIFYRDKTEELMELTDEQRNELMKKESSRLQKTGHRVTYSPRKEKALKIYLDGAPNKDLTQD
Summary of the method: as §1

USP48 = biological target: T3, USP48 (UniProt Q86UV5)
T3 sequence (whole entry): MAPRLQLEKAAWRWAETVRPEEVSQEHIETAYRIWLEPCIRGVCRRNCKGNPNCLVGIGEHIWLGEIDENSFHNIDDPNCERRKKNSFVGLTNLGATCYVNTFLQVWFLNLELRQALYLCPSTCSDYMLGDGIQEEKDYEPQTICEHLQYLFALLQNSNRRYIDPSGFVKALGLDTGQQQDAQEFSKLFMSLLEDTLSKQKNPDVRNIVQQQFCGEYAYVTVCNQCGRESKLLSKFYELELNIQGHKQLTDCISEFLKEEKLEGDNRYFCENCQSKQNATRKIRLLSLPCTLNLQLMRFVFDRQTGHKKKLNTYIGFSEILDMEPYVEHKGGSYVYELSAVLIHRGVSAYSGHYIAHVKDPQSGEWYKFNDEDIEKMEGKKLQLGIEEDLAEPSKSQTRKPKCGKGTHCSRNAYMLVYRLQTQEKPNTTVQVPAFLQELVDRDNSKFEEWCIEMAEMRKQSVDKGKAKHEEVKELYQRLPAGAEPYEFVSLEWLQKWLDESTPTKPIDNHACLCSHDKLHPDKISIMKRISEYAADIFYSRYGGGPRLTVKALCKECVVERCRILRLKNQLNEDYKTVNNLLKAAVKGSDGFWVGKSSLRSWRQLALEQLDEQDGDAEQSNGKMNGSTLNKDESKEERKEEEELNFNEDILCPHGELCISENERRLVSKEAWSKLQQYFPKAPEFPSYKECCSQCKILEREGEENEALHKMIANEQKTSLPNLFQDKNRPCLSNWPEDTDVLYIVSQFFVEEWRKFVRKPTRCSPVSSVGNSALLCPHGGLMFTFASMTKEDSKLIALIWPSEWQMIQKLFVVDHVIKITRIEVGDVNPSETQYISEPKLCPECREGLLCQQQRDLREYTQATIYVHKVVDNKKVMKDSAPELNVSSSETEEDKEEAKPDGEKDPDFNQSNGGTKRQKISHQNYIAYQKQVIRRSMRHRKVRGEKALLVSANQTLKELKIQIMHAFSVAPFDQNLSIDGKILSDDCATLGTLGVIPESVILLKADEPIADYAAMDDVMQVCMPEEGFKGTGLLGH
Summary of the method: as §1

USP5 = biological target: T4, USP5 (UniProt P45974)
T4 sequence (whole entry): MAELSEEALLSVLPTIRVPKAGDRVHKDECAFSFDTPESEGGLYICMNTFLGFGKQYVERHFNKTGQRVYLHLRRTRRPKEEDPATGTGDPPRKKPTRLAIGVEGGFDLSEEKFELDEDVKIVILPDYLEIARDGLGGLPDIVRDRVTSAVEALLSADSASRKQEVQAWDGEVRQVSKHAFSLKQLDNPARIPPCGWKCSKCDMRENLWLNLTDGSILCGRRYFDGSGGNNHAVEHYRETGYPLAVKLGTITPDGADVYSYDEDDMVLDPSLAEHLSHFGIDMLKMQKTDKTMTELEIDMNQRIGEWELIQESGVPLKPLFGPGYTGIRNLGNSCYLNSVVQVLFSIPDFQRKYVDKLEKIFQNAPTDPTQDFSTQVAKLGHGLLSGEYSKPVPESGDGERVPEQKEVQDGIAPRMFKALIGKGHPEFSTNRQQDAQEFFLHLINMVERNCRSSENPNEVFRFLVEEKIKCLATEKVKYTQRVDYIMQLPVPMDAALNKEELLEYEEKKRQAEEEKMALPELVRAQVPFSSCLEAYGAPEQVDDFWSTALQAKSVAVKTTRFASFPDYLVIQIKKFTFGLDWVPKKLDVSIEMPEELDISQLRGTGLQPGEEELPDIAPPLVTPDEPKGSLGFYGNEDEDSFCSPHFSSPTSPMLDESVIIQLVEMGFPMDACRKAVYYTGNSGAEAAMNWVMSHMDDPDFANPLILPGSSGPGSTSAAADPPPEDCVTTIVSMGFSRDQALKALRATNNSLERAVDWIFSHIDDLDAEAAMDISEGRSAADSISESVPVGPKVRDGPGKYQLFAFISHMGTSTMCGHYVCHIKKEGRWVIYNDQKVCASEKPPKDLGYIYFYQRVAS
Summary of the method: as §1

USP54 = USP54 (UniProt Q70EL1)
Summary of the method: as §1

USP7 = USP7 (UniProt Q93009)
Summary of the method: as §1

USP8 = biological target: T5, USP8 (UniProt P40818)
T5 sequence (whole entry): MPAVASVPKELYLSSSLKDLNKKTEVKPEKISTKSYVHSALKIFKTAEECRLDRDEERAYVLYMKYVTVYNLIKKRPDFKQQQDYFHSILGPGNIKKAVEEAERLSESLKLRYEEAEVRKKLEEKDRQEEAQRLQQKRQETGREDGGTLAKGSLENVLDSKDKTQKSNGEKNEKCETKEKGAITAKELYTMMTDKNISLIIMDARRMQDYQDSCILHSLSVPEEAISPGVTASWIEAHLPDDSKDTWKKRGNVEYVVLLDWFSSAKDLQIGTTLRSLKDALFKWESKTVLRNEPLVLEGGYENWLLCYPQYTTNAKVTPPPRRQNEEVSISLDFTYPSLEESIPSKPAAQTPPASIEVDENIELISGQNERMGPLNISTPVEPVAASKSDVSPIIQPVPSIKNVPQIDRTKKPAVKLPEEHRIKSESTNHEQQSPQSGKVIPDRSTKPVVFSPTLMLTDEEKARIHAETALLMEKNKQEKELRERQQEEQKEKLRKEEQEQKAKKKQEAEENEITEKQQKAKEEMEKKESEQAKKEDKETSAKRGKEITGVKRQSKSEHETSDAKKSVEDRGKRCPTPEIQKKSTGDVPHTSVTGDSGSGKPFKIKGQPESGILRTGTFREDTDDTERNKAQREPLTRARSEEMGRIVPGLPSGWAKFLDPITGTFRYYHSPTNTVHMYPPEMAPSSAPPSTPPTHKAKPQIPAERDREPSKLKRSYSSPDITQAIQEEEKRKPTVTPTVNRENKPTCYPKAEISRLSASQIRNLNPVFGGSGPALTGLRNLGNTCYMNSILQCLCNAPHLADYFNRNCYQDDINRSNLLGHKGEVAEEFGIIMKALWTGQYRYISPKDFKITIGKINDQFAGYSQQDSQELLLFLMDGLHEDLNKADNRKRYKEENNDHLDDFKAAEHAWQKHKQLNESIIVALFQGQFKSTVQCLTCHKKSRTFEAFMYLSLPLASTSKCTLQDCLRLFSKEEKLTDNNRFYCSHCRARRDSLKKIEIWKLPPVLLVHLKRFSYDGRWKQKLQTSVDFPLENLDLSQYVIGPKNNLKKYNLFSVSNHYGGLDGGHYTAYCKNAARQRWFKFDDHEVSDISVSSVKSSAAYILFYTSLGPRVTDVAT
Summary of the method: as §1

USP9X = USP9X (UniProt Q93008)
Summary of the method: as §1

UniProt O00487 = biological target: UniProt O00487
Summary of the method: as §1

Measured: log2 ratio of Biotin-Ahx-Ub-VS probe labelling

Sequence of USP46 (P62068 whole entry): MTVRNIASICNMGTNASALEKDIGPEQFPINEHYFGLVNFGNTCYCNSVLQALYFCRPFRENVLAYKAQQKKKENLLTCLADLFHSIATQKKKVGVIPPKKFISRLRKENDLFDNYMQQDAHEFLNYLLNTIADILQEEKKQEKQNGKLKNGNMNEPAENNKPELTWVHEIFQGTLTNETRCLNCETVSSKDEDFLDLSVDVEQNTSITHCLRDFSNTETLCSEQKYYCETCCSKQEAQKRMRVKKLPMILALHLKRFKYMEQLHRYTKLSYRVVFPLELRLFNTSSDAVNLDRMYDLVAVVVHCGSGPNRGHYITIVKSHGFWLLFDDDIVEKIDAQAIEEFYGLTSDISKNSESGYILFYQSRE
Sequence of USP54 (Q70EL1 whole entry): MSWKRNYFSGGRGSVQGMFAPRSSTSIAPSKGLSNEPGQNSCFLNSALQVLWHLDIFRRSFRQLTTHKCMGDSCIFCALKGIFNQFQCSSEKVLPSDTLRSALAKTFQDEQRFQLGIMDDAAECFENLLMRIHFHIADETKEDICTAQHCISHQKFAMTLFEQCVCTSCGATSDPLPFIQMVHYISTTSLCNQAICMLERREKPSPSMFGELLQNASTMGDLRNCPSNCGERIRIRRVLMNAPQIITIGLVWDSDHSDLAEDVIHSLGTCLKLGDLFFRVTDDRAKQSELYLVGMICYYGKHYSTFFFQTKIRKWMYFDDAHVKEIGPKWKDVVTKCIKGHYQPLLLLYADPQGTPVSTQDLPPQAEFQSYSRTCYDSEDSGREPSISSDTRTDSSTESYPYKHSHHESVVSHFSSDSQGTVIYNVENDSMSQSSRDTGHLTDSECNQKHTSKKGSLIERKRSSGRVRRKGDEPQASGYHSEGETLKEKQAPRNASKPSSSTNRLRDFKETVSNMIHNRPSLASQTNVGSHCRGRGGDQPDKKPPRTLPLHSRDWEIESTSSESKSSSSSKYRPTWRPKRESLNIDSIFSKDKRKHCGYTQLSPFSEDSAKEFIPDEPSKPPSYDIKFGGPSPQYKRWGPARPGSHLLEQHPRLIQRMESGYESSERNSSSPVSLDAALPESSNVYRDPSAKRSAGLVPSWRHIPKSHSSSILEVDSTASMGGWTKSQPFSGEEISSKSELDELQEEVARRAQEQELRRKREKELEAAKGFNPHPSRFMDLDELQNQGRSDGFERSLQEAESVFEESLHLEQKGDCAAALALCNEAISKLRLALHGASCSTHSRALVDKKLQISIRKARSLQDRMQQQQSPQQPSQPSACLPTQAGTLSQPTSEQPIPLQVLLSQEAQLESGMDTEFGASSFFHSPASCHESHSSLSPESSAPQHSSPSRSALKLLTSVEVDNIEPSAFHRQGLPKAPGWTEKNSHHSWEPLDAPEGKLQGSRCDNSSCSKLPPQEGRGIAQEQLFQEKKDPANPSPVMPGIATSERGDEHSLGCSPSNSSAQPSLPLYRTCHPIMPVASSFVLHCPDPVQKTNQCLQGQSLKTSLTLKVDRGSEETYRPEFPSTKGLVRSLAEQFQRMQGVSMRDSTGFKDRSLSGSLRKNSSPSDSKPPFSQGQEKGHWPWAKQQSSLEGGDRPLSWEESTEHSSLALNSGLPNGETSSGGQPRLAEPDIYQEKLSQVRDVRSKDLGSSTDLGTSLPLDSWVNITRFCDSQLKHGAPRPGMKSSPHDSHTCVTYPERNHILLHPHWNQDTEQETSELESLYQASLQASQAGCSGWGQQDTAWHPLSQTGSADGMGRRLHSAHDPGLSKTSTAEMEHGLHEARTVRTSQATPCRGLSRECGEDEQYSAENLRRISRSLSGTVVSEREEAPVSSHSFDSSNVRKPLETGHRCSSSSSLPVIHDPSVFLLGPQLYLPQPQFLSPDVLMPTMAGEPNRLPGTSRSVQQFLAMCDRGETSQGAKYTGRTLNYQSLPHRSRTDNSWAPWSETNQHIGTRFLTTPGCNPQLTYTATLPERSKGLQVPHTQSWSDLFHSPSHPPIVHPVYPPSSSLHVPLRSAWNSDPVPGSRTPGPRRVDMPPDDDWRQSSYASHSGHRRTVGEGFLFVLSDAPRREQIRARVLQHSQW
Sequence of USP9X (Q93008 whole entry): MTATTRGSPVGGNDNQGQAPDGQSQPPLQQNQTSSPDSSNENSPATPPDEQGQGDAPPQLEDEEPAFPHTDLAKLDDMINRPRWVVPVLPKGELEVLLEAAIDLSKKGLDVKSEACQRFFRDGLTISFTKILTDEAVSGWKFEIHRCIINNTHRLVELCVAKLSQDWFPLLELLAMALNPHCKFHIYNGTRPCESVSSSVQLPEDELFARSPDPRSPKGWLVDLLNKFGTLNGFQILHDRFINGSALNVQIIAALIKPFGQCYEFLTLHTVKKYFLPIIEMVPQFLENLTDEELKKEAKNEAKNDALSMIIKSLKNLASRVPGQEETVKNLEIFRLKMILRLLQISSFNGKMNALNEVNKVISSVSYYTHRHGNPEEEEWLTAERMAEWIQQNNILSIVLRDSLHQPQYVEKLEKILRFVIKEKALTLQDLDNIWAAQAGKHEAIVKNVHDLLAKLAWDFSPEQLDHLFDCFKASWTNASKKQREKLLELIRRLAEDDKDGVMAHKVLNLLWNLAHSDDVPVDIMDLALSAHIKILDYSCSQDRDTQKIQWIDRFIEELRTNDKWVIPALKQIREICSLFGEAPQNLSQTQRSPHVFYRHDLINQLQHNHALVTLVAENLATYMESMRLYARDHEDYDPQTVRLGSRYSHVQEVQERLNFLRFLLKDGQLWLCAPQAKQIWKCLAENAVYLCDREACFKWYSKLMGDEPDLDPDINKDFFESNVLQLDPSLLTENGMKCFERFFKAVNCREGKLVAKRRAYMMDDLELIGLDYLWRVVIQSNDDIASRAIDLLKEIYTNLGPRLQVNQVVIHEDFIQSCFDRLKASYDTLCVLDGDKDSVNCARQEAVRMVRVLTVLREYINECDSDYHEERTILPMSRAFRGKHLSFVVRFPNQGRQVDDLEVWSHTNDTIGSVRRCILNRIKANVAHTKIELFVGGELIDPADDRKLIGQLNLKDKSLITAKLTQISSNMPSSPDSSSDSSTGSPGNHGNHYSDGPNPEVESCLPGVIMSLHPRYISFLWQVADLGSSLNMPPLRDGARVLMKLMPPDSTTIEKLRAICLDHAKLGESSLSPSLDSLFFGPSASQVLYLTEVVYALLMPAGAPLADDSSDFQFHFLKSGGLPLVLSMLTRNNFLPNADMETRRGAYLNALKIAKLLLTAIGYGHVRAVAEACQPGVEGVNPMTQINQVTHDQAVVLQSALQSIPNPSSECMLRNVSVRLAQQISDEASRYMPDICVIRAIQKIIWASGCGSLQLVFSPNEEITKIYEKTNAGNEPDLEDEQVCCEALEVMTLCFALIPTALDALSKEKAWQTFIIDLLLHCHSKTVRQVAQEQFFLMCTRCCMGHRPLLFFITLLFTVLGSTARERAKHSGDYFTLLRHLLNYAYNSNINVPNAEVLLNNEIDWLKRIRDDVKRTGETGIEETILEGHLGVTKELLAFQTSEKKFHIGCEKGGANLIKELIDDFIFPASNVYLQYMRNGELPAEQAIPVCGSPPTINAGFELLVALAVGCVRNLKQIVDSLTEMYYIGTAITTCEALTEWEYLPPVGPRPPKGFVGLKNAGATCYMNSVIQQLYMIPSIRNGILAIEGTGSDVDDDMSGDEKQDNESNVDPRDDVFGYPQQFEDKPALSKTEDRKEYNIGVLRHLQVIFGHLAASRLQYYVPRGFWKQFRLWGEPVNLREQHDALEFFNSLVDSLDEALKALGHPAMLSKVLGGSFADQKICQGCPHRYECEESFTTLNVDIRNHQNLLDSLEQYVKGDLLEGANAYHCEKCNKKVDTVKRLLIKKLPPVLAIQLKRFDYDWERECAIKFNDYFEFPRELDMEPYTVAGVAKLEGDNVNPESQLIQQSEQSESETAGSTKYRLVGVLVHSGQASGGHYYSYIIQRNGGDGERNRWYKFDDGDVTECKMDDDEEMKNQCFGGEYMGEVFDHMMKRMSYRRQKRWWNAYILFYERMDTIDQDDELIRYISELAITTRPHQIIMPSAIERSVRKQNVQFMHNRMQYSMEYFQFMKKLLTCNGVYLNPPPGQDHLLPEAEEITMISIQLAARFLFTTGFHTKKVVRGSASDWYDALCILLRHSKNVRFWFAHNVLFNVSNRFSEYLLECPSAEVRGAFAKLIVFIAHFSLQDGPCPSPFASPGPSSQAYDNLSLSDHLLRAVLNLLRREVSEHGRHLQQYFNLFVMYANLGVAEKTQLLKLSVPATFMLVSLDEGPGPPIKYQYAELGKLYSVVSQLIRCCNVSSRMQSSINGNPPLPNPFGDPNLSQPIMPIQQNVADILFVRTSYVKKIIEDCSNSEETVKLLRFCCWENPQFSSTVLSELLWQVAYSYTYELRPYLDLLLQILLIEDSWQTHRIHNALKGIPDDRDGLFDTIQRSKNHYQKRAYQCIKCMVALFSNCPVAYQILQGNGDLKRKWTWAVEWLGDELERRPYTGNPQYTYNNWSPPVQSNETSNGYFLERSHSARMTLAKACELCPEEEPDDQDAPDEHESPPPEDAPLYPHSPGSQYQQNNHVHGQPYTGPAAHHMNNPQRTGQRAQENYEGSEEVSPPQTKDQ
Sequence of UniProt O00487 (O00487 whole entry): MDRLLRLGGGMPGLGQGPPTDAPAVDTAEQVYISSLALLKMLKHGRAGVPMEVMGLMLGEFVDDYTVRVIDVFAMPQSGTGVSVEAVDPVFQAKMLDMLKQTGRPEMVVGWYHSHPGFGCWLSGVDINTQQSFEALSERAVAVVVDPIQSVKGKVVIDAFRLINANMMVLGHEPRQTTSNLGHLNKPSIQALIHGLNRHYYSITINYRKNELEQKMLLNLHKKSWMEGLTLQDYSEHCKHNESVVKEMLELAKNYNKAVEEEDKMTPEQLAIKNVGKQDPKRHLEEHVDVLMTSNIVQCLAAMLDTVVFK

Cc1ccc(CNC(=O)CCl)nc1C.Cl
inactive: USP42 0.369 | USP46 0.12 | USP47 0.076 | USP48 -0.13 | USP5 -0.461 | USP54 -0.18 | USP7 -0.299 | USP8 -0.217 | USP9X 0.0101 | UniProt O00487 -0.156
